Compounds with a hit are over-represented: about 2.2% of the library has one in this group of screens.
Myeloid diff 2: myeloid differentiation induction; ER-HoxA9 myeloid progenitors, lysozyme-GFP differentiation, flow cytometry; calls only at 10 µM; hit rate 1% among 360,000; AID 624256;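 active = normalized GFP-positive differentiation at or above the plate's own cutoff, the solvent-only control mean plus 3 SD; inconclusive = no clear call, values can overlap the other calls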;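 note: cells exposed to compound for four days before flow analysis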
ABCB6 inh MLPCN: human ABCB6 transporter inhibition. Q9NP58. K562-ABCB6 porphyrin accumulation, flow cytometry, 1 h; active compounds read low. fluorescence ratio to DMSO, % at 10 µM. hit rate 0.19% among 360,000. AID 602162;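 active = fluorescence ratio to DMSO below 75%, the collection mean minus 3 SD; inconclusive = too few cells collected in the well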;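 note: signal is porphyrin accumulated inside mitochondria; 100% equals median channel fluorescence of DMSO control wells; lower ratio means ABCB6 inhibition with less porphyrin fluorescence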
H9c2 protect: protects H9c2 cardiomyocytes from peroxide injury | H2O2 injury protection, ATPLite, 2 h | protection from H2O2 cell death, % at 20 µM | hit rate 0.63% among 360,000 | AID 588492;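 active = compounds giving at least 50% protection of heart cells from peroxide-induced death in the single-dose screen, raw or plate-pattern-corrected value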;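 note: 0% = DMSO wells with peroxide and 100% = DMSO wells without peroxide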
MIN6 prolif: induces beta-cell replication in MIN6 cells; hit rate 0.29% among 330,000; MIN6 cells proliferation, ATPlite luminescence, 48 h; cells starved in 0.2% serum; 100% = growth in 10% serum; AID 2380; proliferation, % at 10 µM;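 active = compounds whose signal lies at least 3.5 SD above the mean of all wells on their plate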;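 note: 0% = DMSO-treated cells in low-serum medium and 100% = 10% serum control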
iPSC survival up: increases survival of single human iPS cells | hiPSC single-cell survival, ATPlite luminescence; 100% = ROCK inhibitor wells, 0% = DMSO | hit rate 0.044% among 360,000 | survival enhancement, % at 20 µM; in the data active = survival enhancement above about 18%;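 note: cells exposed to compounds for 16 hours before the ATP read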
ABCB6 blocker 1: blocks the human ABCB6 transporter | ratio response (% of DMSO), % at 10 µM | shares compounds with ABCB6 inh MLPCN | 700 tested, under 10 active | AID 602430 | K562-ABCB6 porphyrin accumulation, flow cytometry, 1 h; active compounds read low;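 active = repeat-averaged ratio response below 75% of DMSO, the collection mean minus 3 SD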;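 note: median porphyrin fluorescence at 575 nm with 488 nm excitation from mitochondria; lower ratio means less porphyrin signal so ABCB6 inhibition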
Active calls of the source: *; i = inactive; ? = inconclusive; / = not tested or not shown.

SMILES	Myeloid diff 2	ABCB6 inh MLPCN	H9c2 protect	MIN6 prolif	iPSC survival up	ABCB6 blocker 1
CCOC(=O)C1CCN(S(=O)(=O)c2ccc(OCC(=O)OC)cc2)CC1	i	99.0	12.9	-2.5	0.8	100.0
Cc1ccc(C)c2[nH]c(=O)c(CN(Cc3nnnn3C3CCCCC3)CC3CCCO3)cc12 (configuration not stated)	i	101.0	17.6	-1.2	3.6	/
CC1(C(=O)NS(=O)(=O)c2cccc(F)c2)CCN1C(=O)Cc1ccccc1Cl (configuration not stated)	i	95.0	4.7	/	0.8	98.0
COc1cccc(CNCCO)c1OCc1ccc(Cl)cc1	i	74.0*	-4.8	-2.3	-0.2	97.0
CCN1CCc2c(sc(NC(=O)c3ccc(S(=O)(=O)N4CCOCC4)cc3)c2C(N)=O)C1	i	102.0	10.2	2.9	4.4	/
Clc1cc(Sc2ccc(Br)cc2)nnc1-c1ccccc1	i	74.0*	-14.7	-3.3	-0.6	101.0
COc1ccc(NC(=O)c2c(Cl)cnn2C)c(C)c1	i	100.0	-2.6	-2.7	-1.3	/
COc1ccc(N2CCCC2)c(NC(=O)COc2ccccc2)c1	i	88.0	-4.6	-2.3	1.1	/
CC(C)CN(C(=O)CCC(=O)OCC(=O)N(C)c1ccccc1)c1c(N)n(CC(C)C)c(=O)[nH]c1=O	i	100.0	-1.0	-1.4	1.5	102.0
CCCCCN(C(=O)CCC(=O)OC(C)C(=O)c1ccc(CC)cc1)c1c(N)n(CCCC)c(=O)[nH]c1=O (configuration not stated)	i	95.0	-5.3	/	1.5	98.0
Cc1ccccc1Cn1nnc(-c2ccc3c(c2)OCO3)n1	i	90.0	-8.2	-3.9	-3.9	/
O=C(NN=Cc1ccccc1O)C1CC1	i	95.0	6.0	/	2.8	/
CCOC(=O)N1CCN(c2cc(=O)n(Cc3ccc(F)cc3)c(=O)[nH]2)CC1	i	97.0	-5.5	-2.5	-0.3	/
CN(C)S(=O)(=O)c1ccc2c(c1)C(=O)c1cc(S(=O)(=O)N(C)C)ccc1CC2	i	94.0	-7.8	0.8	1.1	/
CC(C)(C)c1ccc(S(=O)(=O)NC(=O)C2(C)CCN2C(=O)Cc2ccc(-c3ccccc3)cc2)cc1 (configuration not stated)	i	90.0	-1.2	/	0.6	98.0
CCCCc1ccc(S(=O)(=O)NC(=O)C2(C)CCN2C(=O)Cc2ccccc2)cc1 (configuration not stated)	i	100.0	0.3	/	5.2	97.0
CCCCCCC(=O)N1CCC(c2nc3c(nnn3Cc3ccccc3Cl)c(=O)[nH]2)CC1	i	93.0	-6.4	-5.6	0.0	101.0
CC1(C(=O)NS(=O)(=O)c2ccc(C#N)cc2)CCN1C(=O)Cc1ccc(-c2ccccc2)cc1 (configuration not stated)	i	95.0	1.5	/	-1.8	98.0
O=C(Cc1cccs1)N1CCC(c2nc3c(nnn3Cc3ccccc3Cl)c(=O)[nH]2)CC1	i	64.0*	8.4	-2.1	-0.2	100.0
CC1CCCCC1NC(=O)c1cc2c(s1)CS(=O)(=O)C2 (configuration not stated)	i	71.0*	1.6	1.3	0.0	98.0
COc1cc(C)ccc1S(=O)(=O)NC(=O)C1(C)CCN1C(=O)Cc1ccc(C(C)(C)C)cc1 (configuration not stated)	i	99.0	8.0	/	-1.2	100.0
Cn1c(CSc2ccccc2)c(C#N)c2ccccc21	i	67.0*	-1.7	0.7	18.5	99.0
COc1ccc(OC)c(C(C)NC(=O)Nc2ccccc2)c1 (configuration not stated)	i	72.0*	-1.6	4.7	-0.8	101.0
CC1Cc2ccccc2N1C1=NS(=O)(=O)c2ccccc21 (configuration not stated)	i	73.0*	-2.1	-4.3	2.4	102.0
CN(C)c1ccc(NC(=O)CSc2nnc(C3CCCCC3)n2N)cc1	i	12.0*	0.4	1.6	-0.6	99.0
SMILES	Myeloid diff 2	ABCB6 inh MLPCN	H9c2 protect	MIN6 prolif	iPSC survival up	ABCB6 blocker 1
CC(=O)Nc1ccc(C(=O)N/N=C/c2cc(Br)cc(Br)c2O)cc1	i	100.0	31.9	-5.0	4.2	/
O=C(C1CCCCC1)N1CCC(c2nc3c(nnn3Cc3c(F)cccc3Cl)c(=O)[nH]2)CC1	i	104.0	4.4	1.7	-1.8	101.0
O=C1C(Cl)=C(NS(=O)(=O)c2ccc([N+](=O)[O-])cc2)C(=O)c2ccccc21	i	97.0	-18.9	-5.8	-0.6	/
COc1ccc2c(COC(=O)c3cccc(S(=O)(=O)NCC(C)C)c3)cc(=O)oc2c1	i	92.0	7.9	-0.4	0.2	/
CC(C)(C)c1ccc(CC(=O)N2CCC2(C)C(=O)NS(=O)(=O)c2cccc(C#N)c2)cc1 (configuration not stated)	i	61.0*	6.1	/	-0.4	102.0
Cc1nn(-c2ccccc2Cl)c(Cl)c1/C=N/Nc1nc2ccccc2s1	i	66.0*	-8.9	-1.9	-3.0	95.0
O=C1N[C@@H](Cc2ccccc2)C(=O)N1CCN1CCOCC1	i	48.0*	4.7	4.0	-1.8	97.0
Nc1nonc1-n1nncc1-c1ccccc1	i	6.0*	12.8	-2.0	0.3	100.0
Cc1ccc(NS(=O)(=O)c2ccc3c(c2)oc(=O)n3C)cc1C	i	97.0	-8.9	-3.1	0.1	/
Cc1cc(C)cc(CC(=O)N2CCC2(C)C(=O)NS(=O)(=O)c2ccc(Br)cc2)c1 (configuration not stated)	i	96.0	3.4	/	-1.8	100.0
CN(C)C1=NC[C@H](Cc2ccccc2)N1CC1CCCC1	i	72.0*	-12.3	-3.7	-3.5	98.0
O/N=C1/CCc2nonc2/C1=N/O	i	105.0	7.2	1.6	4.1	/
COc1cc(/C=C2/SC(=S)N(Cc3ccccc3)C2=O)ccc1OCC(=O)O	i	153.0	-3.4	-5.2	0.9	/
COc1cc(-c2nnc(CSc3nnc(Nc4ccc(C(C)C)cc4)s3)o2)cc(OC)c1OC	?	74.0*	2.6	-5.8	-0.8	99.0
O=C(C1CCCCC1)N1CCC(c2nc3c(nnn3Cc3ccccc3Cl)c(=O)[nH]2)CC1	i	100.0	3.7	/	-0.7	/
COc1ccccc1Oc1ncnc2c1oc1ccccc12	i	69.0*	-3.3	4.1	-0.9	100.0
COc1ccc(S(=O)(=O)c2cnc3ccc(OC)cc3c2N2CCC3(CC2)OCCO3)cc1	i	91.0	36.1	1.8	-0.2	/
CC(=O)N(C)c1ccc(N=Cc2cc3c(cc2[N+](=O)[O-])OCO3)cc1	i	97.0	0.7	-3.5	-0.2	/
Cc1nc(N2CCN(Cc3ccc4c(c3)OCO4)CC2)nc2c1C(=O)CC(c1ccco1)C2 (configuration not stated)	i	73.0*	-1.7	-2.9	-1.7	198.0

Compound activity (PubChem BioAssay)
